Assay results published in PubChem BioAssay (EPA / NIEHS).
Calls of active or inactive are those of the source. Rule for the calls: active = hit-call score of the fitted dose curve at least 0.9, where 1 is the maximum; inactive = score below 0.9.

read-out: Intercellular Adhesion Molecule 1 (ICAM1), ICAM1 (gene 3383); experiment: LTEA_HepaRG_ICAM1: Life Technologies and Expression Analysis (LTEA) Assay for Intercellular Adhesion Molecule 1 (ICAM1) using HepaRG (AID 2283507); conditions: mRNA level, 48 h; actives raise or lower the signal
How it was run: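 ICAM1 transcript levels measured by qRT-PCR, normalized to three housekeeping genes (ACTB, GAPDH, POLR2A), after 48 h chemical exposure of HepaRG cells. Duplicate eight-point half-log series from 100 uM in 0.5% DMSO; gain or loss fitted against vehicle.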

SMILES | outcome | AC50
O=C(O)c1[nH]n(-c2ccc(S(=O)(=O)O)cc2)c(=O)c1N=Nc1ccc(S(=O)(=O)O)cc1 | inactive | –
CCCCCCCCCCCCCCOS(=O)(=O)O | inactive | –
CC(=O)O | inactive | –
CC(C)COC(=O)CCCCC(=O)OCC(C)C | inactive | –
CC(C)(C)c1ccccc1 | inactive | –
CC(C)NCC(O)c1ccc(O)c(O)c1 (centres undefined) | inactive | –
CCCCCCCCCC[N+](C)(C)[O-] | inactive | –
c1ccc2occc2c1 | inactive | –
CC(=O)OCC(COC(C)=O)OC(C)=O | inactive | –
Oc1ccc(O)cc1 | inactive | –
O=C(O)CC(O)(CC(=O)O)C(=O)O | inactive | –
COc1ccc(C(=O)Nc2nc3ccccc3c(NCc3ccccc3)c2C#N)cc1 | inactive | –
NC=O | inactive | –
CC(COCC(C)OC(=O)c1ccccc1)OC(=O)c1ccccc1 (centres undefined) | inactive | –
Cc1cn([C@H]2C=C[C@@H](CO)O2)c(=O)[nH]c1=O | inactive | –
CCN(CC)CCOc1ccc(C(=C(Cl)c2ccccc2)c2ccccc2)cc1 | – | 77.1 µM (active)
NCCOCCOCCN | inactive | –
C/C=C/c1ccc(OC)cc1 | inactive | –
COC(=O)[C@H]1[C@H]2C[C@@H]3c4[nH]c5cc(OC)ccc5c4CCN3C[C@H]2C[C@@H](OC(=O)c2cc(OC)c(OC)c(OC)c2)[C@@H]1OC | – | 28.7 µM (active)
N[C@@H](Cc1c[nH]c2ccccc12)C(=O)O | inactive | –
CSc1ccc(Oc2ccc(S(N)(=O)=O)cc2CN(C)C)cc1C | inactive | –
OCC(O)CO | inactive | –
CCc1nc(N)nc(N)c1-c1ccc(Cl)cc1 | inactive | –
CC(=O)[C@@]1(O)CC[C@H]2[C@@H]3CCC4=CC(=O)CC[C@]4(C)[C@H]3CC[C@@]21C | inactive | –
